{
  "source": "PubChem BioAssay (NCI)",
  "note": "The panel holds about 83,000 compounds, 20% with a hit somewhere; the sample as a whole holds those more often.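 For each line, cells grew in 96-well plates with the test compound present at a single concentration for 48 hours.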 Calls of active or inactive are those of the source. Rule for the calls: active = growth percent below 10; inactive = the rest.",
  "data": [
    {"system": "OVCAR-8 ovarian", "assay": "NCI-60 one-dose screen, 48 h (100 = growth as untreated, 0 = no growth, -100 = all killed)", "conditions": "10 µM unless noted", "values": [
      {"smiles": "O=[N+]([O-])c1c(O)c(Cl)cc(Cl)c1Cl", "growth": "101% (inactive)"},
      {"smiles": "CN1CCOCCN(C)Cc2ccc3ccc(cc3c2)CN(C)CCOCCN(C)Cc2ccc3ccc(cc3c2)C1", "growth": "103% (inactive)"},
      {"smiles": "O=C1/C(=C/c2c[nH]c(=O)[nH]c2=O)SC(=S)N1Cc1ccccc1", "growth": "100% (inactive)"},
      {"smiles": "O=Nc1ccc(NC(=O)Nc2ccc([N+](=O)[O-])cc2)cc1", "growth": "91.5% (inactive)"},
      {"smiles": "N#Cc1nn(-c2cc(=O)[nH]c3ccc(Br)cc23)c(N)c1C#N", "growth": "96% (inactive)"},
      {"smiles": "C[C@H](c1nc2ccc(C#N)cc2[nH]1)[C@H]1CC[C@H]2[C@@H]3CCC4=CC(=O)CC[C@]4(C)[C@H]3CC[C@]12C", "growth": "79.6% (inactive)"},
      {"smiles": "CCOC(=O)C1=C(c2ccccc2)N=C2N(c3ccccc3)N=C(C(C)=O)N2C1c1ccc(F)cc1", "note": "(configuration not stated)", "growth": "99.3% (inactive)"}
    ]}
  ]
}
